Assay results published in PubChem BioAssay AID652145 (The Scripps Research Institute Molecular Screening Center, 2013).
This is one part of the list. Unmarked numbers belong to inactive results. Active and inactive are the calls of the source. No rule for the calls is given here.

Assay: potency against coupled GDH and TPI enzymes – biochemical, fluorescence, IC50, artefact control for M. tuberculosis FBA inhibitor project, dose response (AID 652145)
Details: GDH-TPI coupled enzyme assay, artifact counterscreen

SMILES | IC50
CCOc1c2ccc(C(=O)NC3CCCc4ccccc43)cc2nn1CC (centres undefined) | 1.79 µM (active)
O=C(NCc1cccc(Cl)c1)C1=CC=CN2CCS(=O)(=O)N=C12 | 4.94 µM (active)
CC(=O)N1CCN(C(=O)c2cc(-c3ccc(Cl)s3)nc3ccccc23)CC1 | 2.27 µM (active)
COc1ccc2oc(=O)c(C(=O)NCc3ccccn3)cc2c1 | 1.9 µM (active)
Cn1cccc1-c1nc2ccccc2n1C | 5.56 µM (active)
CCCNC(=O)c1c(N)n(-c2ccc(S(N)(=O)=O)cc2)c2nc3ccccc3nc12 | 2.08 µM (active)
CC(=O)N1C(=O)/C(=C2\SC(=S)N(NC(=O)c3ccc(O)cc3)C2=O)c2ccccc21 | > 10 µM
N#Cc1c(N2CCCCC2)nc(N)c2c(N)nc(SCC(=O)O)cc12 | > 10 µM
O=C1C(=O)N(c2ccccc2)C(c2ccccc2)C1c1ccccc1 (centres undefined) | > 10 µM
